Measured values reported in PubChem BioAssay (Tox21).
Records with an inconclusive call do not appear. Entries that show only a call come without a potency. Active and inactive are the calls of the source. The call rests on the fitted dose curve; in most records, active means well fitted cell-killing curve with a large enough effect in the repeat runs; inconclusive means weak or mixed curves, or effect the other way; inactive means flat fitted curve, though single readings scatter.

Assay: Nuclear factor erythroid 2-related factor 2/antioxidant responsive element (Nrf2/ARE) small molecule agonists: qHTS cell viability counter screen in human keratinocytes (AID 1919968); further: nearly all actives have a fitted effect of over 55% in size
Conditions: KeratinoSens HaCaT ARE cells viability, CellTiter-Fluor, 24 h; series mostly up to 92.4 µM
Outline: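 KeratinoSens cells (HaCaT keratinocytes stably carrying an ARE-luciferase reporter) were seeded at 1,500 cells/well and rested 5 h at 37 C/5% CO2. They were then exposed to compounds in DMSO for 23 h. Viability was read by CellTiter-Fluor fluorescence after 1 h.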
Potency means the concentration at half of the fitted maximal effect.

| SMILES | Potency |
| --- | --- |
| Oc1ccc2c(c1)OCO2 | inactive |
| CCCCCCOC(=O)CCC | inactive |
| N=C1C=CC(=C(c2ccc(N)cc2)c2ccc(N)cc2)C=C1 | 27.3 µM (active) |
| C/C(=N/NC(=O)c1ccncc1)C(=O)O | inactive |
| O=C(O)Cc1ccc(-c2ccccc2)cc1 | inactive |
| COc1c(N2CCNC(C)C2)c(F)cc2c(=O)c(C(=O)O)cn(C3CC3)c12 (centres undefined) | inactive |
| CN1[C@@H]2CC[C@H]1CC(OC(=O)c1c[nH]c3ccccc13)C2 (some centres undefined) | inactive |
| Cc1cccc(N(C)C(=S)Oc2ccc3c(c2)CCC3)c1 | inactive |
| COc1cc(-c2nc(NC(=O)c3cc4cc(C)cc(C)c4n3CC(=O)O)sc2CCC2CCCCC2)c(OC)cc1Cl | 17.7 µM (active) |
| O=CCCc1ccccc1 | inactive |
| CCCCN1CCCC[C@H]1C(=O)Nc1c(C)cccc1C | inactive |
| CC(C)(C)c1cc(CCC(=O)NN)cc(C(C)(C)C)c1O | inactive |
| CCC(CC)C(=O)O | inactive |
| CC1(C)S[C@@H]2[C@H](NC(=O)C(c3ccccc3)S(=O)(=O)O)C(=O)N2[C@H]1C(=O)O (some centres undefined) | inactive |
| CCOc1ccc([N+](=O)[O-])cc1 | 62 µM (active) |
| CC(C)=CCC/C(C)=C/CC/C(C)=C/CCC(=O)OC/C=C(\C)CCC=C(C)C | inactive |
| CCCC(C)C | inactive |
| Clc1cc(Cl)c(Cl)nc1Cl | inactive |
| CCCCCCC(CO)CCCC (centres undefined) | inactive |
| Oc1cccc2cc3cccc(O)c3c(O)c12 | inactive |
| O=S1(=O)c2cccc3cccc(c23)N1CCCN1CCN(c2ccc(F)cc2)CC1 | inactive |
| Cc1ccc(NC(N)=O)cc1 | inactive |
| N=C1N=C(N)c2ccccc21 | 61.1 µM (active) |
| CCC(=O)Oc1ccc2c(c1)CC[C@@H]1[C@@H]2CC[C@@]2(C)[C@H]1C[C@@H](OC(=O)CC)[C@@H]2OC(=O)CC | inactive |
| Cc1nc(C2CCCCC2)c(-c2ccc(S(N)(=O)=O)c(F)c2)o1 | inactive |
| COS(=O)(=O)C(F)(F)F | inactive |
| CCOC(=O)COC(=O)c1ccccc1C(=O)OCC | inactive |
| O=C(O)CC(C(=O)O)S(=O)(=O)O (centres undefined) | inactive |
| CCOc1ccc2ccccc2c1C(=O)N[C@@H]1C(=O)N2[C@@H]1SC(C)(C)[C@@H]2C(=O)O | inactive |
